Eight compounds from ChEMBL document CHEMBL1961873, “Compounds: GSK PKIS; Assays: Nanosyn kinase panel” (2012) can be followed below.

The target of assay [1] is Sphingosine kinase 1 (Homo sapiens) (UniProt Q9NYA1). The note with it: at 1 µM.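 Further: mean SPHK1 inhibition value reported from the GSK PKIS kinase panel screen.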
Assay [2] deals with T1, Sphingosine kinase 2 (Homo sapiens) (UniProt Q9NRA0).
T1 sequence (whole entry): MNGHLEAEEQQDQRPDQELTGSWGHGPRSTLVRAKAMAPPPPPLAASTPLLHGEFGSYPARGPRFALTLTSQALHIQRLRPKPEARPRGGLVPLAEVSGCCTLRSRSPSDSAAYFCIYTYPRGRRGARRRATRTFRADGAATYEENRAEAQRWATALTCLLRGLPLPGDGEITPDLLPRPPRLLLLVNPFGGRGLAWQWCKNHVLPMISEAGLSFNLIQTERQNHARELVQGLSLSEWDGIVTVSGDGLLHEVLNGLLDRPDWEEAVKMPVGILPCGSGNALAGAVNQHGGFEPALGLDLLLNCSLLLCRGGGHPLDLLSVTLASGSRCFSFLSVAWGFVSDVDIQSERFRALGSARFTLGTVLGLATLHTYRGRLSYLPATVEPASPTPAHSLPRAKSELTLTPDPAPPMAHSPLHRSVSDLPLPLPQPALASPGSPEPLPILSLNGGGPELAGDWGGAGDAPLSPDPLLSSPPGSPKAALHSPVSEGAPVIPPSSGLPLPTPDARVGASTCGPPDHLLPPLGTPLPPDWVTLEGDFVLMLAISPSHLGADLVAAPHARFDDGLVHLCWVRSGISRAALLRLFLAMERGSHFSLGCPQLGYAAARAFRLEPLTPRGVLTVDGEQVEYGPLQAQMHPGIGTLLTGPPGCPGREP
As to conditions: at 0.1 µM.

Assay [3] has as its target T1, Sphingosine kinase 2 (Homo sapiens). The note with it: at 1 µM.
Assay [4] deals with Casein kinase II subunit alpha (Homo sapiens) (UniProt P68400). As to conditions: at 0.1 µM.
Assay [5] shares this target. As to conditions: at 1 µM.
For assay [6], the target named is T2, Inhibitor of nuclear factor kappa-B kinase subunit alpha (Homo sapiens) (UniProt O15111).
T2 sequence (whole entry): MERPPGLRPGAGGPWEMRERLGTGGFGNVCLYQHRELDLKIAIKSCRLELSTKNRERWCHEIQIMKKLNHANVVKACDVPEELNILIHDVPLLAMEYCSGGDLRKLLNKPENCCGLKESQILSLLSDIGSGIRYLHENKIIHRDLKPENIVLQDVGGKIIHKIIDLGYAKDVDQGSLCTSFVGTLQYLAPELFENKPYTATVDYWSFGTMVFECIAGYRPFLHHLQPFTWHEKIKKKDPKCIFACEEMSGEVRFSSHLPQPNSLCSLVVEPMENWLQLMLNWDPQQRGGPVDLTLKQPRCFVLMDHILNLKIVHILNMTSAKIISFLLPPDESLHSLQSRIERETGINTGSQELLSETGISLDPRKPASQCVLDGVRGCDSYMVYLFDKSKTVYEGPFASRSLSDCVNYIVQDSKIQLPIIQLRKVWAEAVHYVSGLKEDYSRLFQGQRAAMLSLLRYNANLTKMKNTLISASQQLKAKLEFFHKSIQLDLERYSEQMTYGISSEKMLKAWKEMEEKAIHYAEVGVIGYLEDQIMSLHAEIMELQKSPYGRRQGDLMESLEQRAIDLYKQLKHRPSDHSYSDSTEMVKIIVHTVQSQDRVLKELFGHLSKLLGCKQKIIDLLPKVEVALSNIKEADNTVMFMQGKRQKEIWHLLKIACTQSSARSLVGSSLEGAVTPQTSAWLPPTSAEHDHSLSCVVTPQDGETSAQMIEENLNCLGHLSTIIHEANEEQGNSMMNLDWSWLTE
As to conditions: at 0.1 µM.

For assay [7], the target named is T2, Inhibitor of nuclear factor kappa-B kinase subunit alpha (Homo sapiens). As to conditions: at 1 µM.
In assay [8] the target is T3, Inhibitor of nuclear factor kappa-B kinase subunit beta (Homo sapiens) (UniProt O14920).
T3 sequence (whole entry): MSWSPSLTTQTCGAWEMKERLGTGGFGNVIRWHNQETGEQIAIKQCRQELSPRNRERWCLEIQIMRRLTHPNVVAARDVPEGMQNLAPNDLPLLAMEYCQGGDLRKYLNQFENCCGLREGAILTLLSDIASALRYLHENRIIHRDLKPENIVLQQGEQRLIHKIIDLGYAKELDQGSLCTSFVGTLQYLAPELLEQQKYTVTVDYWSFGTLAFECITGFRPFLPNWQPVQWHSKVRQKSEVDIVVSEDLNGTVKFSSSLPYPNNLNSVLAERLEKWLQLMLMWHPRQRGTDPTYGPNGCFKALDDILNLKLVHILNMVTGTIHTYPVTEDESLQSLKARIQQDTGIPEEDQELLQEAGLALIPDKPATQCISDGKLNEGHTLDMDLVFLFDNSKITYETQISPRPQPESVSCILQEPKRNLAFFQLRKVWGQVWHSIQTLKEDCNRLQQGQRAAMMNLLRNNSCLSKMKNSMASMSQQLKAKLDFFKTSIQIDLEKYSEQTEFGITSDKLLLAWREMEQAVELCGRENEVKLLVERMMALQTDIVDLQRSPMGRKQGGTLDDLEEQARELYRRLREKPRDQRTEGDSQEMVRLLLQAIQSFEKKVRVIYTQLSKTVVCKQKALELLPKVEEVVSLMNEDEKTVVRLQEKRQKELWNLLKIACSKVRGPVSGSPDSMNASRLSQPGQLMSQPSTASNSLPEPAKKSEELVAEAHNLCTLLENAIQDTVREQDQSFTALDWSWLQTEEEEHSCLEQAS
The note with it: at 0.1 µM.

The target in assay [9] is T3, Inhibitor of nuclear factor kappa-B kinase subunit beta (Homo sapiens). As to conditions: at 1 µM.
Assay [10] has as its target T4, Inhibitor of nuclear factor kappa-B kinase subunit epsilon (Homo sapiens) (UniProt Q14164).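 Further: mean inhibition of IKKε reported, from the GSK PKIS dataset.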
T4 sequence (whole entry): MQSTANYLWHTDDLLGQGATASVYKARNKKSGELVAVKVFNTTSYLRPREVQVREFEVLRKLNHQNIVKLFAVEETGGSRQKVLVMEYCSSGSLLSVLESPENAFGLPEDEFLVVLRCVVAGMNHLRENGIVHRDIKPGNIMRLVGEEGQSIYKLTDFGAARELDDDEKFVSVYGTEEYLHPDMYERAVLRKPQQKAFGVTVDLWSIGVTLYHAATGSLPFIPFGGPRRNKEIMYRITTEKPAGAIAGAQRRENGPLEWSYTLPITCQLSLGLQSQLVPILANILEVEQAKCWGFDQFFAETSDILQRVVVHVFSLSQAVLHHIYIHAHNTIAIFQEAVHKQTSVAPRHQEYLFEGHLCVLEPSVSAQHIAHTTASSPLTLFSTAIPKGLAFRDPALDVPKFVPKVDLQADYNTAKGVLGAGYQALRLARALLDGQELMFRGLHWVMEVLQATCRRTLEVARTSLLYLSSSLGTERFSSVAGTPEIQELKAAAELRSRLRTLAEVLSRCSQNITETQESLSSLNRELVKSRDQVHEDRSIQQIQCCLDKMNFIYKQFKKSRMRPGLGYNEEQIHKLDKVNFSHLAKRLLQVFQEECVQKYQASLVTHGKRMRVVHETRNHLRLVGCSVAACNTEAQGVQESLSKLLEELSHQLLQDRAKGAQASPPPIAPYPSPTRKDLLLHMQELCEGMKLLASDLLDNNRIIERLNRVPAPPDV
The note with it: at 0.1 µM.

Sphingosine kinase 1 (Homo sapiens), sequence (Q9NYA1 whole entry): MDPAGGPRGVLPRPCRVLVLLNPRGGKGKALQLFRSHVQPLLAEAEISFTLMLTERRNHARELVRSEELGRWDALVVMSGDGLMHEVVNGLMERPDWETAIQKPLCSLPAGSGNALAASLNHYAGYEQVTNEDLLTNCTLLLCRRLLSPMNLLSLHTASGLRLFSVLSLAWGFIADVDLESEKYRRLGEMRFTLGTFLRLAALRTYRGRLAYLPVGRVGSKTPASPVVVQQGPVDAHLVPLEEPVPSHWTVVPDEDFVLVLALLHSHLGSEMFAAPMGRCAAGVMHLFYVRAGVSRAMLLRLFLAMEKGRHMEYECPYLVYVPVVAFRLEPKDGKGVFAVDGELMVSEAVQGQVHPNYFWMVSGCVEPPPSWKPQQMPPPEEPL
Casein kinase II subunit alpha (Homo sapiens), sequence (P68400 whole entry, looked up): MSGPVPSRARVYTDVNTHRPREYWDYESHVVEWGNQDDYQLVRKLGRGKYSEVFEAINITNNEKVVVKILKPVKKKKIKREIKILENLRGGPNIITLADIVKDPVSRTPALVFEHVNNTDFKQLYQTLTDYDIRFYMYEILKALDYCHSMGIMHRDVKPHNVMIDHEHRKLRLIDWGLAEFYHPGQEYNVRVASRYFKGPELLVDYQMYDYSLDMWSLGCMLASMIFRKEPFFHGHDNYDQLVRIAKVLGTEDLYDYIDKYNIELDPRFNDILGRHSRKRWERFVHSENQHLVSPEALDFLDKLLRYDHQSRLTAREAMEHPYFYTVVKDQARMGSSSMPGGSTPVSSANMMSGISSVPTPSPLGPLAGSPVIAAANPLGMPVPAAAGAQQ

One may read the inhibition as the change of the read-out against control, counted positive when it falls. As to `Fc1ccc(-c2nc3n(c2-c2ccncc2)CCS3)cc1`, the inhibition in assay [1] is -0.03%; in assay [2], -0.14%; in [3] it was -0.18%; in assay [4] it was 0.53%; in assay [5] it was -1.41%; in [6], 5.66%. For the same compound, the inhibition was 4.06% in assay [7], 6.22% in assay [8], 4.63% in assay [9] and 5.03% in assay [10].
`NCc1ccc(-n2c(-c3nonc3N)nc3cnccc32)cc1`: the inhibition is -0.9% in assay [1]; 0.05% in assay [2]; -0.74% in assay [3]; 9.32% in assay [4]; 9.93% in [5]; 7.27% in assay [6]. In addition, the inhibition was 7.43% in assay [7], 8.87% in assay [8], 7.17% in assay [9] and 5.51% in [10].
Consider `O=C(Nc1n[nH]c2nc(-c3ccc(O)cc3)c(Br)cc12)C1CC1`, for which the inhibition in assay [1] is -0.49%; in assay [2], -0.76%; in assay [3] it was -0.74%; in assay [4], 3.43%; in assay [5] it was 5.84%; in assay [6] it was 8.51%. Also, the inhibition worked out at 12.4% in assay [7], 6.98% in assay [8], 9.61% in assay [9] and 8.95% in assay [10].
On to `O=C1Nc2ccc(I)cc2C1=Cc1cc(Br)c(O)c(Br)c1`, for which the inhibition was 0.73% in assay [1]; -0.66% in assay [2]; 3.26% in assay [3]; 4.28% in [4]; 17.9% in assay [5]; 1.76% in assay [6]. The inhibition in assay [7] worked out at 3.02%; in assay [8], 1.64%; in assay [9], 3.61%; in [10], 10.2%.
Turning to `CNC(=O)c1cncc(/C=C/c2c(C)cccc2C)c1`, the inhibition was -1.57% in [1]; 0.8% in [2]; 2.92% in assay [3]; 1.93% in [4]; 5.37% in assay [5]; 2.95% in assay [6]. Also, the inhibition in [7] was -0.54%; in assay [8] it was 1.19%; in [9] it was -0.96%; in assay [10], 0.37%.
In the case of `C#Cc1cccc(Nc2ncnc3ccc(OCCCCNCCS(C)(=O)=O)cc23)c1`, the inhibition in assay [1] was -0.99%; in [2], -0.09%; in [3] it was 0.04%; in assay [4], 4.02%; in assay [5], 9.21%; in assay [6], 5.89%. For the same compound, the inhibition worked out at 12.2% in [7], 6.73% in assay [8], 9.06% in [9] and 7.86% in [10].
For the compound `c1ccc(Oc2ccc(Nc3ncc(-c4ccccc4)o3)cc2)cc1`, the inhibition in assay [1] was 0.89%; in assay [2], 3.77%; in assay [3] it was -0.07%; in [4] it was 3.77%; in [5], 5.82%; in assay [6] it was 5.9%. Moreover, the inhibition in assay [7] was -0.96%; in assay [8], 1.69%; in assay [9], -1.75%; in [10], 1.29%.
Take `c1ccc(-c2n[nH]cc2-c2ccnc(-c3ccc(OCCN4CCOCC4)cc3)c2)nc1`: the inhibition in [1] is -1.7%; in assay [2], 0.79%; in [3] it was -2.14%; in assay [4] it was -3.28%; in assay [5], -4.72%; in assay [6] it was -2.42%. Besides, the inhibition was -8.48% in assay [7], -4.16% in assay [8], -6.86% in assay [9] and -5.44% in assay [10].
